Assay outcomes as filed in PubChem BioAssay.
An excerpt weighted towards active compounds, which were near 0.9% of everything screened.
A1 inh = inducers of caspase activity in MEF A1-2A-BIM cells, primary screen, A1 inhibitor project, cell-based, CaspaseGlo luminescence | AID 2241, 2010 | caspase-Glo luminescence, 3 h; percent of clofoctol signal, DMSO as zero | hit rate 0.51% among 21,000 | caspase activation, % (concentration not given with the values);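 active means most replicate scores above 10, or exactly half above 10 with mean activity above 10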;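 further: effector caspase 3 and 7 activity cleaving a DEVD luciferin substrate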
BJeLR viability = BJeLR cell viability loss, primary screen, luminescence, CellTiterGlo ATP. hit rate 0.64% among 30,000. BJeLR fibroblasts viability, 48 h; HRASV12, hTERT and SV40 LT/ST transformed. AID 2275, 2010. viability loss activity score, % (test concentration not listed); in the data active means viability loss activity score above about 50%;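 further: higher score means fewer live cells and less ATP luminescence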
* = called active by the depositor; nt = no result shown.

SMILES | A1 inh | BJeLR viability
CC(C)CCCn1c(O)c(/C=C2\C=CC=N2)c(=O)[nH]c1=O | 2 | 0
c1ccc2c(c1)cc1ccc3cccc4ccc2c1c34 | 1 | -4
CCN(CC)C(=O)c1ccc2c(c1)C1C3CCC(C3)C1C(c1ccccc1)N2 (stereo unspecified) | 0 | 1
O=C(O)C1C2CC3CC(C2)CC1(n1ncc(N2CCOCC2)c(Cl)c1=O)C3 (stereo unspecified) | 0 | 0
CO[C@H]1C[C@H](OC2CCC3(C)C4CCC5(C)C(C6=CC(=O)OC6)CC(OC(C)=O)C5(O)C4CC[C@H]3C2)O[C@@H](C)[C@@H]1O (stereo partly specified) | 0 | 99*
CCNc1nc(Cl)nc(NCC)n1 | 0 | 0
Cc1cc(OC(=O)N(C)C)cc(=O)n1C | 0 | -3
N#CC(C#N)=NNc1ccc(OC(F)(F)F)cc1 | -3 | 86*
CC(C)(O)c1cc(O)c2c(c1)CCC1C(C)(C(=O)O)CCCC21C (stereo unspecified) | 0 | -1
O=C(O)CP(=S)(c1ccccc1)c1ccccc1 | 1 | 6
O=C(O)c1nn(Cc2ccc(Cl)c(Cl)c2)c2ccccc12 | 0 | 10
COc1cc2c(cc1-c1cc3cc4ccoc4cc3oc1=O)OCO2 | 0 | 1
COc1ccc(C[C@H]2NC[C@H](O)[C@H]2OC(C)=O)cc1 | 13* | 117*
CCN1C[C@@]2(COC)C3[C@@H](OC)[C@H]4[C@@H]1[C@@]3(C1C[C@]3(O)[C@H](OC(=O)c5ccccc5)C1[C@]4(OC(C)=O)[C@@H](O)[C@H]3OC)[C@@H](OC)C[C@H]2O (stereo partly specified) | 0 | -3
C[C@H]1OC(O[C@H]2[C@@H](O)CC(O[C@H]3[C@@H](O)C[C@H](O[C@H]4CC[C@]5(C)C6CC[C@]7(C)[C@@H](C8=CC(=O)OC8)[C@@H](O)C[C@]7(O)[C@@H]6CC[C@@H]5C4)O[C@@H]3C)O[C@@H]2C)C[C@H](O)C1O (stereo partly specified) | 0 | 98*
COC(=O)[C@H]1O[C@@H]2C[C@H]3OC(n4cnc5c(N)ncnc54)[C@H](OC)[C@H]3O[C@@]2(O)[C@@H](O)[C@@H]1O (stereo partly specified) | 0 | -3
O=C1c2ccccc2-c2cccc3cccc1c23 | 0 | 74*
Cc1oc(-c2cccs2)nc1CSCC(=O)N1CCC2(CC1)OCCO2 | nt | 6
C[C@H]1O[C@@H](O[C@H]2[C@@H](O)C[C@H](O[C@H]3[C@@H](O)C[C@H](O[C@H]4CC[C@@]5(C)[C@H](CC[C@@H]6[C@@H]5CC[C@]5(C)[C@@H](C7=CC(=O)OC7)CC[C@]65O)C4)O[C@@H]3C)O[C@@H]2C)C[C@H](O)[C@@H]1O | 0 | 134*
Cc1ccc2c(c1)N(C(=O)CCC(=O)N1CCC3(CC1)OCCO3)CC(C)O2 (stereo unspecified) | 0 | 2
CO[C@H]1[C@H](O)[C@@H](O[C@H]2CC[C@]3(C=O)C4CC[C@]5(C)[C@@H](C6=CC(=O)OC6)CC[C@]5(O)C4CC[C@@H]3C2)O[C@@H](C)[C@@H]1O (stereo partly specified) | 0 | 133*
C/C=C1/CN2C3Cc4c([nH]c5ccc(O)cc45)C2(O)CC1C3CO (stereo unspecified) | 0 | 3
Cc1ccc(C(C)C)cc1OP1(=O)COc2ccccc2OC1 | 1 | -2
CCN(CC)C(=O)N[C@@H]1C[C@@H]2c3cccc4[nH]cc(c34)C[C@H]2N(C)C1 | 0 | -1
O=c1c2ccccc2[nH]c(=S)n1-c1ccc(Cl)c(Cl)c1 | -4 | 3
